Among all 5,500 compounds or so, about 2,000 (36%) were called active. Inconclusive results (about 18%) are left out. Rule as the data show it: active = normalized growth mostly below about 0.91 (no sharp cut-off); inconclusive = no clear call, values can overlap the other calls; inactive = mostly above about 0.92. This is one part of the list.
Assay: chemical genetic growth profiling, strain panel (AID 1159580);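 also: tested at 20 µM; growth read once vehicle control cultures reached saturation at 30 °C; 1 = growth at the plate median or of vehicle wells; lower values mean less growth of the strain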
Details: S. cerevisiae deletion strains, growth OD

Measured: normalized growth

CCC(=O)Nc1ccc(Cl)c(Cl)c1
inactive: locus YAL013W, strain DEP1, stronger effect = lower value 0.99 | locus YAL021C, strain ccr4, stronger effect = lower value 0.975 | locus YAL026C, strain drs2, stronger effect = lower value 0.994 | locus YAL030W, strain snc1, stronger effect = lower value 1.01 | locus YBL061C, strain skt5, stronger effect = lower value 0.978 | locus YBR009C, strain hhf1, stronger effect = lower value 0.982 | locus YBR021W, strain FUR4, stronger effect = lower value 0.952 | locus YBR023C, strain chs3, stronger effect = lower value 0.988 | locus YBR171W, strain sec66, stronger effect = lower value 0.983 | locus YBR229C, strain ROT2, stronger effect = lower value 1 | locus YBR231C, strain swc5, stronger effect = lower value 0.982 | locus YBR279W, strain paf1, stronger effect = lower value 0.99 | locus YCL011C, strain gbp2, stronger effect = lower value 0.983 | locus YCL016C, strain dcc1, stronger effect = lower value 0.989 | locus YCL029C, strain bik1, stronger effect = lower value 1.01 | locus YCL061C, strain MRC1, stronger effect = lower value 0.986 | locus YCL069W, strain vba3, stronger effect = lower value 0.996 | locus YCR088W, strain abp1, stronger effect = lower value 0.99 | locus YDL005C, strain med2, stronger effect = lower value 0.981 | locus YDL035C, strain GPR1, stronger effect = lower value 0.988 | locus YDL040C, strain nat1, stronger effect = lower value 0.99 | locus YDL074C, strain BRE1, stronger effect = lower value 0.898 | locus YDL101C, strain DUN1, stronger effect = lower value 0.999 | locus YDL134C, strain PPH21, stronger effect = lower value 1 | locus YDL185W, strain tfp1, stronger effect = lower value 0.99 | locus YDL192W, strain arf1, stronger effect = lower value 0.994 | locus YDR001C, strain nth1, stronger effect = lower value 0.989 | locus YDR069C, strain doa4, stronger effect = lower value 0.971 | locus YDR101C, strain arx1, stronger effect = lower value 0.991 | locus YDR137W, strain rgp1, stronger effect = lower value 1.03 | locus YDR150W, strain NUM1, stronger effect = lower value 0.998 | locus YDR159W, strain sac3, stronger effect = lower value 0.959 | locus YDR162C, strain NBP2, stronger effect = lower value 0.985 | locus YDR195W, strain ref2 0.956 | locus YDR297W, strain sur2, stronger effect = lower value 0.988 | locus YDR318W, strain mcm21, stronger effect = lower value 0.996 | locus YDR334W, strain swr1, stronger effect = lower value 0.996 | locus YDR335W, strain msn5, stronger effect = lower value 0.988 | locus YDR388W, stronger effect = lower value 1 | locus YDR392W, strain spt3, stronger effect = lower value 0.98 | locus YDR502C, strain sam2, stronger effect = lower value 0.998 | locus YEL003W, strain gim4, stronger effect = lower value 0.992 | locus YEL037C, strain rad23, stronger effect = lower value 1 | locus YEL061C, strain CIN8 (second series), stronger effect = lower value 0.978 | locus YEL061C, strain CIN8, stronger effect = lower value 0.994 | locus YER016W, strain bim1, stronger effect = lower value 0.991 | locus YER110C, stronger effect = lower value 0.996 | locus YER111C, strain swi4, stronger effect = lower value 0.989 | locus YER155C, strain BEM2 (second series), stronger effect = lower value 0.998 | locus YER155C, strain BEM2, stronger effect = lower value 1.01 | locus YER167W, strain BCK2, stronger effect = lower value 1 | locus YFR010W, strain ubp6, stronger effect = lower value 0.993 | locus YGL078C, strain dbp3, stronger effect = lower value 1.01 | locus YGL086W, strain mad1, stronger effect = lower value 0.997 | locus YGL167C, strain pmr1, stronger effect = lower value 0.984 | locus YGL173C, strain kem1, stronger effect = lower value 0.978 | locus YGL227W, strain vid30, stronger effect = lower value 0.988 | locus YGL240W, strain doc1, stronger effect = lower value 0.96 | locus YGL248W, strain PDE1, stronger effect = lower value 0.993 | locus YGL253W, strain hxk2, stronger effect = lower value 1 | locus YGR078C, strain PAC10, stronger effect = lower value 0.961 | locus YGR135W, strain pre9, stronger effect = lower value 0.982 | locus YGR229C, strain SMI1, stronger effect = lower value 0.958 | locus YGR252W, strain gcn5, stronger effect = lower value 0.874 | locus YHR013C, strain ard1, stronger effect = lower value 0.971 | locus YHR027C, strain rpn1, stronger effect = lower value 0.994 | locus YHR030C, strain SLT2, stronger effect = lower value 0.978 | locus YHR079C, strain IRE1 (second series), stronger effect = lower value 0.999 | locus YHR094C, strain hxt1, stronger effect = lower value 1 | locus YHR129C, strain ARP1, stronger effect = lower value 0.988 | locus YHR142W, strain chs7, stronger effect = lower value 1 | locus YHR200W, strain rpn10, stronger effect = lower value 1 | locus YIL066C, strain RNR3, stronger effect = lower value 0.991 | locus YIL073C, strain SPO22, stronger effect = lower value 1.01 | locus YIL125W, strain kgd1, stronger effect = lower value 1 | locus YIR030C, strain dcg1, stronger effect = lower value 1 | locus YJL092W, strain hpr5, stronger effect = lower value 0.985 | locus YJL095W, strain BCK1 (second series), stronger effect = lower value 0.996 | locus YJL095W, strain BCK1, stronger effect = lower value 0.924 | locus YJL115W, strain asf1, stronger effect = lower value 0.992 | locus YJL129C, strain trk1, stronger effect = lower value 0.968 | locus YJL134W, strain LCB3, stronger effect = lower value 0.986 | locus YJL154C, strain vps35, stronger effect = lower value 0.998 | locus YJL164C, strain tpk1, stronger effect = lower value 1.01 | locus YJL166W, strain qcr8, stronger effect = lower value 0.986 | locus YJL168C, strain set2, stronger effect = lower value 1 | locus YJL187C, strain SWE1 (second series), stronger effect = lower value 1.01 | locus YJL187C, strain SWE1, stronger effect = lower value 0.984

— PubChem BioAssay AID1159580 (chemical genetic matrix, 2015)
